Source: PubChem BioAssay
A number with no mark means an inactive call. Active and inactive are the calls of the source.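 The calls were made as follows: active = inhibition above 50%; inactive = the rest.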

assay: human hepatoma cell viability loss – ATP luminescence, cytotoxicity control for P. falciparum antimalarial project, primary screen (AID 2303); conditions: HepG2 viability, 24-48 h, at 10 µM, active compounds read high;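 also: 0% = DMSO wells and 100% = digitonin-killed cells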

Row | SMILES | inhibition
1 | Cc1nc(-c2cccc(NCc3ccccc3)c2)[nH]c1C | 16%
2 | CS(=O)(=O)NCCCNCc1ccc(-c2cccc(-c3nc4ccc(F)cc4[nH]3)c2)cc1 | 15%
3 | C=CCNc1cc(-c2ccccn2)nc(-c2ccccn2)n1 | 78% (active)
4 | O=C(Nc1cccc(C(F)(F)F)c1)c1ccc(S(=O)(=O)NCC2CCCN2CC2CCCCC2)cc1 (centres undefined) | 14%
5 | Cc1cc(CN2CCC(Nc3ncc(-c4ccsc4)c4nc(C(F)(F)F)ccc34)CC2)no1 | 8%
6 | Oc1cccc2ccc(Nc3ccccn3)nc12 | 72% (active)
7 | C=C[C@]1(C)C[C@@H](OC(=O)c2cncn(COC)c2=O)[C@]2(C)[C@H](C)CC[C@]3(CCC(=O)[C@H]32)[C@@H](C)[C@@H]1O | -1%
8 | Cc1cc(C(=O)CN2C(=O)NC3(CCOc4ccccc43)C2=O)c(C)n1Cc1ccc(F)cc1 (centres undefined) | 1%
9 | CCCN(CCC)CCCOc1ccc(C(=O)c2c(-c3ccc(OCCCN(CCC)CCC)cc3)oc3ccc(Cl)cc23)cc1 | 100% (active)
10 | CCN(CC)C(=NCCCCCCN=C(/N=C(\N)Nc1ccc(Cl)c(Cl)c1)N(CC)CC)/N=C(\N)Nc1ccc(Cl)c(Cl)c1 | 1%
11 | COc1ccc(CNc2nc(NCc3ccc(C(F)(F)F)cc3)c3cc(OC)c(OC)cc3n2)cc1OC | 80% (active)
12 | COc1ccc2nccc(N3CCC(O)(CCNCc4ccc5c(n4)NC(=O)CS5)CC3)c2n1 | 10%
13 | COc1cc(Cc2cnc(N)nc2N)cc(OCCCOc2ccccc2)c1OC | 7%
14 | CC1CCCC(NCc2c(O)ccc3ccccc23)C1 (centres undefined) | 10%
15 | COc1ccc2nc3cc(Cl)ccc3c(NCc3ccccc3)c2c1 | 8%
16 | COc1cc2nc(C)nc(Nc3ccc(Oc4ccccc4)cc3)c2cc1OC | -8%
17 | O=C(NCc1ccc(F)cc1)Nc1cccc(-c2ccc(-c3nc4ccc(F)cc4[nH]3)cc2)c1 | 7%
18 | CC1N=C(N)N=C(N)N1OCc1cccc2ccccc12 (centres undefined) | 66% (active)
19 | O=C(Nc1ccc2c(c1)CCNCC2)Nc1ccc2ccccc2c1 | -6%
20 | O=C(C=Cc1ccc(Cl)c(Cl)c1)NCCCCCN1CCC(CCNC(=O)c2cccc3ccccc23)CC1 | 17%

Row | SMILES | inhibition
21 | C(=NNc1ccnc2ccccc12)c1ccncc1 | 7%
22 | COc1cc2c(cc1S(=O)(=O)c1ccc(NC(=O)c3cccc(C(F)(F)F)c3)cc1)CCN(C)CC2 | 18%
23 | CC(=O)C1=NN(c2ccc(C)cc2)C(c2cccs2)N1c1ccccc1 (centres undefined) | -4%
24 | CCNc1cc(C(=O)N[C@@H](Cc2ccccc2)[C@H](O)CNC(C)(C)c2cccc(OC)c2)cc(N2CCCC2=O)c1 | -3%
25 | COc1cc(Cc2cnc(N)nc2N)cc(OCCCCCC(N)=O)c1OC | -33%
26 | CS(=O)(=O)NCCCNCc1ccc(-c2ccc(-c3nc4ccc(C(F)(F)F)cc4[nH]3)cc2)cc1 | 25%
27 | O=C(Cc1cccs1)NC(CCCN1CCC(Oc2cccc(Cl)c2)CC1)c1ccc(Cl)c(Cl)c1 (centres undefined) | 39%
28 | COc1ccc(-c2cnc(N)c(-c3nc4ccc(Br)cc4[nH]3)c2)cc1 | 42%
29 | Cc1ccc(F)c(NC(=O)c2c(-c3c(F)cccc3Cl)noc2C)c1 | 13%
30 | COc1ccc(CNc2nccc3ccc(-c4ccc5nccn5c4)cc23)cc1 | 17%
31 | CN(C)C(=O)CCCn1c(CNCCCNc2cc(=O)c3ccccc3[nH]2)cc2c(Cl)cc(Cl)cc21 | 1%
32 | CN1CCc2cc(NS(=O)(=O)c3ccc(-c4ccc(Cl)s4)cc3)c(N3CCCCC3)cc2CC1 | 14%
33 | Cc1ccc(C(C#N)c2ccc3c(C(F)(F)F)cc(C(F)(F)F)nc3n2)cc1 (centres undefined) | 14%
34 | CN(C)CCNCc1ncsc1-c1ccc2c(Nc3ccc(F)cc3Cl)ccnc2c1 | -1%
35 | O=C(/C=C/c1ccc(Cl)c(Cl)c1)N1CCC(CNCc2cccc3cc[nH]c23)CC1 | 1%
36 | CC(=O)Nc1ccc(OCCCCN(Cc2ccccc2C(F)(F)F)c2ccc(C(F)(F)F)c(C#N)c2)c(Cl)c1 | 14%
37 | CS(=O)(=O)N(c1cccc(F)c1)c1cc(C(=O)N[C@@H](Cc2ccccc2)[C@H](O)CNCc2cccc(C(F)(F)F)c2)cc(N2CCCC2=O)c1 | 14%
38 | CCCCOC(=O)C1=C(C)NC2=C(C(=O)CC(c3ccc(OC)c(OC)c3)C2)C1c1ccc(O)cc1 (centres undefined) | -6%
39 | Cc1nn(-c2ccccc2)nc1C(=O)N(Cc1ccc(-c2ccc(CNCCc3ccc(S(C)(=O)=O)cc3)cn2)cc1)C(C)CN(C)C (centres undefined) | 25%
